Screen size: about 1,400 compounds; fewer than 10 were called active. Inconclusive results (about 11%) are left out. A selection follows. A number with no mark means an inactive call. Calls come from the whole dose curve.
Test: Assay for Inhibitors of Influenza NS1 Protein Function: Hit Validation; note: 0% is about no effect
Details: influenza NS1 function cell assay, 15-point titration; series mostly up to 32.9 µM; activity change, negative = inhibition: at the top concentration
Description: NIH Chemical Genomics Center [NCGC]
NIH Molecular Libraries Probe Centers Network [MLPCN]
Assay Submitter (PI): Daniel Engel
Influenza is a world-wide public health problem and emerging forms of the virus have the potential to cause a pandemic of equal or greater magnitude to the outbreaks recorded in 1918, 1957 or 1968. Vaccine development is proceeding and there also exist two classes of anti-influenza compounds. However these therapeutic modalities are neither fully effective nor widely enough available to fulfill global needs. In addition their potential usefulness against newly emergent strains is not known. Efforts are needed to develop novel agents against influenza virus, including broad-spectrum agents. Identification of small molecules that inhibit NS1 function either directly or by interfering with specific cellular pathways may be a key to increasing our defense against the virus.
We have miniaturized and optimized a cell based assay in which NS1 from influenza A is expressed in the budding yeast S. cerevisiae. NS1 is a multi-functional protein that counters the host innate immune response and facilitates viral versus cellular gene expression. Expression of NS1 causes a pronounced slow growth phenotype in yeast due to its intrinsic molecular activities. Small molecules that suppress the slow growth phenotype can be identified by a straightforward growth recovery assay using optical density (OD) as the measurement. The same yeast strain not expressing NS1 was used as positive control in the yeast growth recovery assay. The present experiment attempted to confirm the activity of compounds observed in the primary screen.
The yeast S. cerevisiae control and NS1 expressing cells were kindly supplied by laboratory of Dr. Daniel Engel, University of Virginia. Yeast starter cultures were stored in single use aliquots at -80C.
1. Yeast culture medium per liter: 1.2 g Yeast Nitrogen Base (w/out amino acids and Ammonium Sulphate), 5.0g Ammonium Sulphate, 0.77g -URA DO (drop-out) Supplement, adjust pH to 6.0. Adjust to 2% glucose prior to inoculating with yeast.
2. Yeast assay medium: 1.2 g Yeast Nitrogen Base (w/out amino acids and Ammonium Sulphate), 5.0g Ammonium Sulphate, 0.77g -URA DO (drop-out) Supplement, adjust pH to 6.0. Adjust to 2% D-galactose prior to inoculating with yeast.
1. Inoculate 100 mls of yeast culture medium with 1 ml of frozen yeast aliquote. Incubate overnight at 30C, 250RPM.
2. Harvest overnight culture at 4000 RPM and wash pellet with 15 mls H2O 3x.
3. Re-suspend washed pellet in 10 mls of yeast assay medium.
4. Prepare a 1:100 dilution of re-suspended culture in yeast assay medium.
5. Dispense 3.5 ul per well of reagents in step 4 in columns 2-48 in a black clear bottom 1536 well plate.
6. Dispense 3.5 ul per well of yeast assay medium in column 1 only.
7. Transfer 23 nl of compound per well.
8. Dispense 3.5 ul per well of yeast assay medium in columns 1-48.
9. Read plate using Viewlux protocol for optical density 600 (OD600) using excitation filter 600nm.
In the case of `Cc1cccc(N=C2NN=C(c3c[nH]c4ccccc34)CS2)c1`, the “activity change, negative = inhibition” value is reported as 16.9%. For `Cc1ccc(-c2ccc(=O)n(CC(=O)NCCCN3CCCCC3)n2)cc1`, the “activity change, negative = inhibition” value was -19.9%. With `CC(C)CCN(C(=O)c1csnn1)C(C(=O)NC1CCCC1)c1ccccc1` (stereo unspecified) the “activity change, negative = inhibition” value was -15.7%. For `COc1ccccc1C(=O)Nc1ccnn1C1CCN(C(=O)C(C)(C)C)CC1`, the “activity change, negative = inhibition” value was -1.33%. In the case of `COc1ccc(C(C(=O)NC2CCCCC2)N(C(=O)Cc2c[nH]c3ccccc23)c2ccccc2)cc1OC` (stereo unspecified), the “activity change, negative = inhibition” value is reported as 29.7%. In the case of `O=C1c2cccc(OCC(=O)N3N=C(c4cccs4)CC3c3ccc(F)cc3)c2CCN1Cc1ccccc1` (stereo unspecified), the “activity change, negative = inhibition” value is reported as 28.4%. For `COc1cccc(OC)c1C(=O)Nc1nnc(C(C)C)s1`, the “activity change, negative = inhibition” value was 4.22%. With `Cn1c(CC(=O)Nc2ccccc2)nnc1SCC(=O)c1ccccc1` the “activity change, negative = inhibition” value was 4.39%. With `COc1cc2c(cc1NC(=O)CN1CCN(S(=O)(=O)c3ccc(F)cc3)CC1)oc1ccccc12` the “activity change, negative = inhibition” value was 16.7%. With `CCCc1cc(=O)[nH]c(SCC(=O)c2cc(C)n(CCC)c2C)n1` the “activity change, negative = inhibition” value was 6.56%. In the case of `Cc1cccc([C@@H]2[C@@H]3C(=O)N(Cc4ccccc4)C(=O)[C@@H]3[C@]3(C)C(=O)N(c4ccc(Br)cc4)C(=O)N23)c1`, the “activity change, negative = inhibition” value is reported as -14.1%. In the case of `Nc1cccc(-c2cc(-c3ccccc3)nc(-c3cccc(N)c3)n2)c1`, the “activity change, negative = inhibition” value is reported as 4.5%. With `COc1ccc(S(=O)(=O)Nc2c(C)n(C)n(-c3ccccc3)c2=O)cc1` the “activity change, negative = inhibition” value was -0.376%. With `Cc1cccc(-n2c(SCC(=O)Nc3cccc(S(=O)(=O)NC4=NCCCCC4)c3)nc3ccccc3c2=O)c1C` the “activity change, negative = inhibition” value was 8.8%. In the case of `O=C1NC(=O)N(CCc2ccc(F)cc2)C(=O)/C1=C/C=C/c1ccccc1`, the “activity change, negative = inhibition” value is reported as 13.3%. In the case of `COCCn1c(C)cc(C2=NNC(=Nc3ccc(F)cc3)SC2)c1C`, the “activity change, negative = inhibition” value is reported as 37.6%. In the case of `CCOc1ccc(Nc2nc(Cl)nc(N3CCN(c4ccc(OC)cc4)CC3)n2)cc1`, the “activity change, negative = inhibition” value is reported as -29.9%. With `COC(=O)c1c(NC(=O)c2cccs2)sc2c1CCCC2` the “activity change, negative = inhibition” value was -37.7%. For `CC(C(=O)O)N1C(=O)c2cccc3cccc1c23` (stereo unspecified), the “activity change, negative = inhibition” value was 13.3%. In the case of `COCCN1C(=O)c2oc3c(C)cc(C)cc3c(=O)c2C1c1cccc(O)c1` (stereo unspecified), the “activity change, negative = inhibition” value is reported as -16.3%. For `Cc1cc2cc(CNC(=O)c3cccs3)ccc2[nH]1`, the “activity change, negative = inhibition” value was 13.7%. With `COc1ccc(-n2c(C)cc(C(=O)CSc3nnc(-c4cccs4)o3)c2C)cc1` the “activity change, negative = inhibition” value was -11.5%. With `Cc1ccc2c(c1)N(S(=O)(=O)c1cc(-c3cc(C)no3)ccc1C)CCO2` the “activity change, negative = inhibition” value was -16.2%. With `C1=C(N2CCOCC2)/C(=C/c2nc3ccccc3[nH]2)CC1` the “activity change, negative = inhibition” value was -22%. With `Cc1ccccc1C(OCC(O)CN1CCCCC1CCO)c1ccccc1` (stereo unspecified) the “activity change, negative = inhibition” value was -11.7%. With `CCc1ccc(S(=O)(=O)Nc2cc3c(cc2N2CCCCC2)n(C)c(=O)c(=O)n3C)cc1` the “activity change, negative = inhibition” value was -23.4%. In the case of `CC[C@@H](C)[C@@H](C(=O)N1CCN(C(=O)OC(C)(C)C)CC1)n1cc(CCC(=O)O)nn1`, the “activity change, negative = inhibition” value is reported as -1.83%. With `N#Cc1c(-c2cccs2)nc(SCC(=O)c2ccc(Br)cc2)[nH]c1=O` the “activity change, negative = inhibition” value was 16.4%. With `CN1CCN(C(=O)COc2ccc(C(C)(C)C)cc2Br)CC1` the “activity change, negative = inhibition” value was -0.237%. For `CC(C)c1c(O)nc(SCCOc2ccc(Cl)cc2)[nH]c1=O`, the “activity change, negative = inhibition” value was -1.92%. With `Cc1cc(=O)[nH]c(SCc2cc(Cl)ccc2OC(F)F)n1` the “activity change, negative = inhibition” value was -3.15%. With `O=C(CSC1=Nc2ccccc2C2=NC(CC(=O)NCc3ccco3)C(=O)N12)NCc1ccco1` (stereo unspecified) the “activity change, negative = inhibition” value was 25.8%. In the case of `Cc1cc(C)c2cc(CN(Cc3nnnn3Cc3ccc(F)cc3)C3CCCC3)c(=O)[nH]c2c1`, the “activity change, negative = inhibition” value is reported as -11.9%. In the case of `O=S(=O)(c1ccc(OCC(O)CN2CCN(c3ccccc3Cl)CC2)cc1)N1CCOCC1` (stereo unspecified), the “activity change, negative = inhibition” value is reported as -29.3%. In the case of `COc1cccc(-n2c(SCC(=O)NC3CCCCC3)nc3n[nH]c(C)c3c2=N)c1`, the “activity change, negative = inhibition” value is reported as 6.41%. For `CN(C)c1ccc(/C=C/C(=O)c2ccc(C(C)(C)C)cc2)cc1[N+](=O)[O-]`, the “activity change, negative = inhibition” value was 8.27%. For `COc1ccc(-c2nc(CS(=O)CC(=O)NCc3ccccn3)c(C)o2)cc1` (stereo unspecified), the “activity change, negative = inhibition” value was 27.1%. In the case of `O=C(O)CC(Cn1cnnn1)c1ccccc1` (stereo unspecified), the “activity change, negative = inhibition” value is reported as 3.43%. With `C[C@@H](C(=O)Nc1ccc2ccccc2c1)[C@@H]1C[C@@]1(C)[C@@H](NC(=O)c1cccnc1)c1ccccc1` the “activity change, negative = inhibition” value was 21.1%. For `COC(=O)C1=C(C)N=C2SC(C)C(=O)N2C1/C=C/c1ccccc1` (stereo unspecified), the “activity change, negative = inhibition” value was -0.327%. With `CCCc1nc2ccccc2c(=O)n1NC(=O)c1c(O)c2ccccc2[nH]c1=O` the “activity change, negative = inhibition” value was -16.5%.

Reference: PubChem BioAssay AID492980 (National Center for Advancing Translational Sciences (NCATS), 2010)
